High-throughput results deposited in PubChem by National Center for Advancing Translational Sciences (NCATS).
Pf growth 96h – P. falciparum growth inhibition at 96 hour, primary screen for plastid delayed-death inhibitors; P. falciparum luciferase reporter growth, 96 h; Potency, µM (doses to about 28.7 µM), for inactives: at the highest dose activity change, negative = inhibition, actives largely listed as inhibitors; hit rate 6.9% among 320,000; AID 504834; further: potency means the concentration at half of the fitted maximal effect; on the % scale 0 is the no-effect control and ±100 the full control effect
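Delayed-death screen, second-generation endpoint: infected erythrocytes, 2% hematocrit, 0.05% parasitemia final; 96 hours at 37 C, 5% CO2; luciferase detection reagent; luminescence decrease equals reduced growth.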
HCV inh – HCV inhibition; hit rate 3.4% among 340,000; Potency, µM (top dose mostly 41.8 µM), inactives show top-dose activity change, negative = inhibition, actives largely listed as inhibitors; Huh7.5.1 HCVcc-Cre infection, luciferase reporter, 44 h; further: potency means the concentration at half of the fitted maximal effect; on the % scale 0 is the no-effect control and ±100 the full control effect
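Seed cells (1,000/well) for 4 h; treat with compound and infect with HCVcc-Cre, moi about 0.5. Incubate 44 h, then detect luciferase activity.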
Pf growth 48h – inhibits P. falciparum growth in the first generation, 48 h; P. falciparum luciferase growth in erythrocytes, 48 h; Potency, µM (titrated, usually from 28.7 µM), for inactives: top-dose activity change, negative = inhibition, most hits filed as inhibitors; hit rate 5.9% among 310,000; further: potency means the concentration at half of the fitted maximal effect; on the % scale 0 is the no-effect control and ±100 the full control effect
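Firefly luciferase activity from engineered P. falciparum reports growth; inhibitors lower the luminescent signal. Cultures contained 2% hematocrit erythrocytes at 0.1% final parasitemia.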
AMA1-RON2 inh – inhibitors of Plasmodium falciparum AMA1-RON2 interaction; AlphaScreen AMA1-biotinylated RON2 peptide binding; Potency, µM (series often up to 58.2 µM), for the others: top-dose activity change, negative = inhibition, actives largely listed as inhibitors; hit rate 0.2% among 360,000;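 further: potency means the concentration at half of the fitted maximal effect; 0% = vehicle wells and -100% = peptide control; nearly all actives have a fitted effect of over 45% in size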
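AMA1 (3D7) with his tag at 25 nM final met compounds first, then biotinylated RON2 peptide at 25 nM; detection used donor plus acceptor beads, 10 µg/mL apiece, read by AlphaScreen after 30 min at room temperature.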
CHX counter – affects cycloheximide protein synthesis inhibition readout, counter-screen; cell reporter, cycloheximide protein synthesis inhibition counterscreen; max response, %; hit rate 12% among 300,000; AID 2314; in the data active means max response mostly above about 13%, no sharp cut-off; inactive means mostly below about 14%; further: read at 38.3 µM for the half of the compounds with a filed dose; 0% is about no effect
Shiga inhibitor – blocks Shiga toxin action in Vero cells; hit rate 9.2% among 290,000; inhibition, % at 38.7 µM; Vero cells, Shiga toxin protein synthesis inhibition reporter; in the data active means inhibition mostly above about 28%, no sharp cut-off; inactive means mostly below about 43%; further: 0% is about no effect
* hit, by the source's call; ? = inconclusive; . = no result shown; [ ] = another dose, or the depositor's remark. A selection: hits, their analogues and other compounds. The true share with any hit is near 21%. Unless noted, the call rests on the fitted dose curve; in most records, active means well fitted curve in the direction sought with a large enough effect; inconclusive means small, poorly fitted or top-dose-only effect, or another doubt; inactive means no such curve, though single readings can be large; an effect the other way counts as inactive or inconclusive.

SMILES	Pf growth 96h	HCV inh	Pf growth 48h	AMA1-RON2 inh	CHX counter	Shiga inhibitor
COc1ccc(CNn2c(-c3ccccc3F)nc3ccccc3c2=O)cc1OC	?	?	-11%	-4%	-6	-9
O=C(Nc1cccc(-n2cnnn2)c1)c1ccc(OC(F)(F)F)cc1	-4%	-22%	0%	-3%	-3	-11
CCCC(=O)N1CCCC(C(=O)c2cccc(OC(C)C)c2)C1 (configuration not stated)	.	-22%	.	-9%	.	.
O=[N+]([O-])c1nn(-c2ccccc2)n(O)c1=NCc1ccc2c(c1)OCO2	?	-16%	-24%	-5%	30*	54*
O=C(Cc1noc2ccccc12)Nc1ccccn1	152%	14%	119%	-10%	54*	88*
CCOC(=O)N(C)C[C@H]1OCc2cnnn2CCCC(=O)N([C@@H](C)CO)C[C@H]1C	.	.	.	-6%	.	.
O=C(C=C(C(=O)c1ccccc1)c1ccccc1)c1ccccc1	.	?	.	-12%	.	.
CCCCN(C)CCN1C(=O)C2C(C(=O)Nc3ccc(Cl)cc3)C3C=CC2(O3)C1C(=O)NC1CCCCC1 (configuration not stated)	-3%	?	10µM*	-12%	-7	-3
CC(CC(=O)N1CCN(c2ccc(C(F)(F)F)cn2)CC1)n1ccnc1 (configuration not stated)	-39%	-1%	-22%	-6%	5	-3
Cc1cc(C)c(C#N)c(SCc2ccccc2)n1	21%	-10%	?	58%	-1	-7
O=C(Nc1ccccc1-c1nc2ccccc2s1)c1ccc(Br)o1	-21%	-27%	.	-7%	2	-5
Cc1cc(NS(=O)(=O)c2ccc(NS(=O)(=O)c3ccc(CC(C)C)cc3)cc2)nc(C)n1	12%	4µM*	33%[5.75 µM]	0%	0	19
Cc1ccc(-n2nc3c(c2NC(=O)c2ccc(S(=O)(=O)N4CCOCC4)cc2)CSC3)c(C)c1	-22%	?	5.9µM*	0%	9	9
Brc1ccc2c(c1)OCCOCCOCCOCCOCCOCCO2	43%	10%	-10%	-8%	-3	-14
CCC(=O)Nc1ccccc1C(=O)OCC(=O)c1ccc2ccccc2c1	.	?	13%	8%	11	12
COc1ccc(C2c3[nH]c4ccccc4c3CCN2CCCn2cccn2)c(F)c1 (configuration not stated)	-21%	-22%	?	-18%	-3	21
CC(C)c1ccc(S(=O)(=O)N(C)C2(C)CCS(=O)(=O)C2)cc1 (configuration not stated)	30%	-10%	56%	10%	.	.
O=C(N/N=C/c1c(O)n(Cc2ccc(F)cc2)c(=O)[nH]c1=O)c1ccccc1	?	19%	25%	47%	29*	89*
COc1ccccc1OCc1nc2ccccc2n1C	?	-11%	103%	-22%	51*	134*
COc1ccc(/C=C/C(=O)Nc2c(C(=O)O)[nH]c3ccccc23)cc1OC	-2%	-4%	-18%	-5%	1	-12
CC1(C#CC[N+]2(C)CCCCC2)CCC2C(O1)c1ccccc1OC2(C)C (configuration not stated)	3.7µM*	-15%	12µM*	-2%	-6	-17
O=C(NCc1ccc(F)cc1)Nc1cccc(Cl)c1	63%	-30%	64%	19%	28*	62*
CC1(C)Oc2c(ccc(O)c2CN2CCOCC2)C2=C1CCCC2	.	-15%	.	-17%	.	.
CCC1CCCCN1CCCNC(=O)CN1C(=O)COc2ccccc21 (configuration not stated)	91%	1%	7%	-8%	-2	-9
COc1ccccc1C(=O)NCCC(=O)NCc1ccccn1	-23%	0%	2%	7%	.	.
SMILES	Pf growth 96h	HCV inh	Pf growth 48h	AMA1-RON2 inh	CHX counter	Shiga inhibitor
O=C(Nc1nnc([C@H]2C[C@H](O)[C@@H](CO)O2)s1)Nc1ccccc1Oc1ccccc1	.	.	.	4%	.	.
Cc1ccc(-n2c(C)cc(/C=C3/C(=O)NC(=O)N(C)C3=O)c2C)cc1	13%	-11%	-20%	0%	-3	15
O=C(CSc1nnc2ccccn12)Nc1ccc2c(c1)OCCO2	44%	6%	322%	17%	26*	130*
CCN1CCN(C(=O)c2ccc3c(c2)N(Cc2ccccc2)C(=O)c2ccccc2S3(=O)=O)CC1	23%	-25%	6.6µM*	-4%	-2	-10
C[C@H]1CN([C@@H](C)CO)C(=O)CCCn2nncc2CO[C@@H]1CN(C)C(=O)NC1CCCCC1	.	.	.	-3%	.	.
Cc1cc(Br)ccc1OCC(=O)NNC(=O)c1cnccn1	12µM*	-2%	?	96%	1	12
C=CCN(C(=O)CNS(=O)(=O)c1ccccc1)C(C(=O)NCCOC)c1cccnc1 (configuration not stated)	11%	23%	21%	-1%	-3	-7
COc1ccc(CC2(CO)CCN(CC3=CC[C@H]4C[C@@H]3C4(C)C)CC2)cc1	14%	-10%	7.4µM*	-1%	-3	7
CCN(CC)C(=O)C1CCCN(Cc2cccc(F)c2)C1 (configuration not stated)	-11%	8%	.	-26%	-4	-10
COC(=O)C1=C(C)N(Cc2ccccc2)C(=NCc2cccc(C(F)(F)F)c2)N[C@H]1c1cccc(C(F)(F)F)c1	7%	42%[8.37 µM]	?	20%	-1	12
COc1ccc(-c2noc(CCC(=O)O)n2)cc1	?	11%	0%	3%	4	13
O=C(Cn1cnc2c(oc3ccccc32)c1=O)N1CCCC1	-20%	19%	63%	10%	32*	64*
N/C(=N\OC(=O)c1ccc(Cl)cc1)c1cccnc1	.	?	56%	-3%	42*	175*
COc1ccc(C(=O)C[C@@H]2OC[C@H](C(C)C)N2S(=O)(=O)c2ccc(C)cc2)cc1OC	.	.	.	-4%	.	.
O=C(NNC(=S)NC1CCCCC1)c1ccccc1O	2.3µM*	?	39%	-55%	16*	62*
Nc1nsc2ccccc12	-4%	11µM*	?	-3%	24*	10
Cc1ccsc1/C=C(\CC(=O)O)c1nc2ccccc2o1	44%	13%	110%	7%	22*	51*
Cc1ccc(Nc2nc3ccccc3n3cnnc23)cc1C	0%	5%	.	-12%	37*	31*
O=C(CS(=O)(=O)c1ccccc1)Nc1ccccc1Br	.	-3%	.	18%	.	.
Nn1c(SCC(=O)Nc2ccc(S(N)(=O)=O)cc2)nnc1-c1ccco1	13µM*	29%	-19%	51%	-4	-10
